# Measurements as given in the OligoGym collection.
# Legend:
# Experiment in all cases: pooled miR-30 sensor sort-seq; sequence = guide strand
# Conditions in all cases: shRNA
# [1] = target: EDF1
# [2] = target: EFCAB6
# [3] = target: ECH1
# [4] = target: EDDM3B
# [5] = target: EEF1B2
# [6] = target: EHD3
# [7] = target: EIF3M
# [8] = target: ENAM
# [9] = target: EPB41
# [10] = target: EPDR1
# [11] = target: EPC2
# [12] = target: EPAS1
# [13] = target: EPHB3
# [14] = target: EPHA8
# [15] = target: EPHX1
# [16] = target: EPHX2
# Further: reference of the scale not given here.
sequence,measurement,setting,value
TTGCTCTGCCGACCTTGCTGGA,sensor-assay potency score (higher = more potent),[1],-1.14
TTCACTTAACAGCTGATCCTTT,sensor-assay potency score (higher = more potent),[2],0.362
TCTTTGTCTGGGAACACCCGGC,sensor-assay potency score (higher = more potent),[3],-0.283
AAGCACTCTACCATCTCTCTCC,sensor-assay potency score (higher = more potent),[3],-0.152
TAAACTGGGAAACTGGGTCAGA,sensor-assay potency score (higher = more potent),[3],-0.506
TTTCGTGGCCAGGTCCTTCTGC,sensor-assay potency score (higher = more potent),[1],-0.179
TAGTTCTGAATCCGCAACCTTC,sensor-assay potency score (higher = more potent),[2],-0.922
TTTCGGAAGCGATCCATCCAGT,sensor-assay potency score (higher = more potent),[4],-0.761
TGAACATTTTTCCTGCACCAGA,sensor-assay potency score (higher = more potent),[3],-1.08
TTCTCATTGATTTTCGTGGCCA,sensor-assay potency score (higher = more potent),[1],-0.538
TACAGCAGGTTGACCTTGGTGC,sensor-assay potency score (higher = more potent),[3],0.173
TTGTGCAGAGGAGCCAGTGAGG,sensor-assay potency score (higher = more potent),[3],-1.37
TAGTTTGTAACAGAAATCCTTA,sensor-assay potency score (higher = more potent),[2],-0.465
TTGAATGCTTCTGACGCACTCC,sensor-assay potency score (higher = more potent),[5],0.113
TCTTGCTGGAAATCTCGGCCGC,sensor-assay potency score (higher = more potent),[3],-0.461
TTGCTCTGTACAAGCAGTGTGC,sensor-assay potency score (higher = more potent),[4],-0.53
TTCAGCACCACTCGCATCTTGT,sensor-assay potency score (higher = more potent),[6],-0.387
TTGATGAGGTCGTTGAGCTTGC,sensor-assay potency score (higher = more potent),[6],0.159
TTGCTTAACAACTGCAGTCTCA,sensor-assay potency score (higher = more potent),[7],-0.8
TTAACAACTGCAGTCTCAGAGA,sensor-assay potency score (higher = more potent),[7],-0.725
TTGAGGTATATTGTTCACCTTC,sensor-assay potency score (higher = more potent),[8],-0.314
TAGAGCACTAGCTTGCCTGGTC,sensor-assay potency score (higher = more potent),[9],0.107
TAGGATTCTCTAAACTGCCTTG,sensor-assay potency score (higher = more potent),[10],-0.223
TTATGTCTTCTGTTAACTGTGC,sensor-assay potency score (higher = more potent),[9],-0.0684
TTAGCTGCTCGGTAACTGGGAA,sensor-assay potency score (higher = more potent),[9],-0.397
TATCTTGTTATGTCTTCTGTTA,sensor-assay potency score (higher = more potent),[9],-0.573
TGTTTGACAAGATTCCTCCTGC,sensor-assay potency score (higher = more potent),[9],0.721
TAAAACTTTACATTAAATGTAA,sensor-assay potency score (higher = more potent),[9],-0.313
TTGATCTCCTCTTGACTCTTGT,sensor-assay potency score (higher = more potent),[9],0.588
TTCTTCACTATCACTGTCCTGT,sensor-assay potency score (higher = more potent),[11],0.612
TTCTTGAAGTGTTACAAGCTGA,sensor-assay potency score (higher = more potent),[11],-0.486
TATAACTCTTTTTCTGATCTAC,sensor-assay potency score (higher = more potent),[11],0.207
TTCTGGGTCGTAGTCTCCCAGT,sensor-assay potency score (higher = more potent),[9],-1.42
TTGAGGTACATTCTTCACTATC,sensor-assay potency score (higher = more potent),[11],-1.27
TTGCTGTTTCTGCTGAAGCTGG,sensor-assay potency score (higher = more potent),[11],-1.06
TTTTTCTCTAAACACTTGCTGT,sensor-assay potency score (higher = more potent),[11],-0.823
TCTAGCTGACTTTCTGTCCGAC,sensor-assay potency score (higher = more potent),[10],-0.0561
TTAATTTCCATCTTTCTGTTAA,sensor-assay potency score (higher = more potent),[11],-0.679
TTTGTAGAAACAACCAGCCTGG,sensor-assay potency score (higher = more potent),[9],0.246
TTGAACAATTCTGATATCCTAA,sensor-assay potency score (higher = more potent),[9],-0.113
TTTTCTGACAGAAAGATCATGT,sensor-assay potency score (higher = more potent),[12],0.329
TTGACTCTTGTCTAAATCCTCC,sensor-assay potency score (higher = more potent),[9],-0.522
TTTCTCTAAACACTTGCTGTGC,sensor-assay potency score (higher = more potent),[11],-0.595
ATAATTTCTTAGCTGCTCGGTA,sensor-assay potency score (higher = more potent),[9],-0.474
TTCTTTGCCTTCTTCCTCGGAC,sensor-assay potency score (higher = more potent),[9],-0.102
TTGCATCTGAACTAACTGCTGC,sensor-assay potency score (higher = more potent),[11],0.128
TTAAGTGCAATAATTCTCGTTT,sensor-assay potency score (higher = more potent),[11],0.497
TTTACTTCTATTTTGGAGCACT,sensor-assay potency score (higher = more potent),[9],-0.574
TTTACTTGCTGTACGCTCGAAG,sensor-assay potency score (higher = more potent),[9],0.135
TTGGTCACTGACATGTCTGGGT,sensor-assay potency score (higher = more potent),[9],-0.161
TTAGCTGGAAGTCTTCCCCGTC,sensor-assay potency score (higher = more potent),[12],-0.236
TAGAAGTCATTGAAGGTGGGGA,sensor-assay potency score (higher = more potent),[12],0.421
TAGTTTTACATTCTTGAACTTT,sensor-assay potency score (higher = more potent),[11],-0.105
ATCTTCTCTGAGTTCTTCCTGA,sensor-assay potency score (higher = more potent),[9],-0.459
TAGCTTGCCTGGTCTGAGCTTG,sensor-assay potency score (higher = more potent),[9],-0.0306
TTCATAAACTGTGTCATCCAAC,sensor-assay potency score (higher = more potent),[9],-0.828
TTTTTCAGCTCACTGATGCTGG,sensor-assay potency score (higher = more potent),[9],0.147
TTTGATCTCCTCTTGACTCTTG,sensor-assay potency score (higher = more potent),[9],0.604
TTGACAAGATTCCTCCTGCTGA,sensor-assay potency score (higher = more potent),[9],-0.541
TAGAATAATCTTGAAAGTCTGA,sensor-assay potency score (higher = more potent),[9],0.113
TTATTGTTCACAGTCTGCCCTG,sensor-assay potency score (higher = more potent),[11],-0.344
TTGCAGATGACATTGTACAGGA,sensor-assay potency score (higher = more potent),[13],-0.122
TCGATTTTGAGGAACTGGCTTT,sensor-assay potency score (higher = more potent),[14],-0.582
TCACCAACTGTCGTGAAGGTTG,sensor-assay potency score (higher = more potent),[13],-0.896
TTGCAGTAGAGCTTGAGTGGCA,sensor-assay potency score (higher = more potent),[13],-0.145
TCATACTCCAGGATGATGCCGT,sensor-assay potency score (higher = more potent),[14],0.44
ATCGAGGACACTGACAATCTGG,sensor-assay potency score (higher = more potent),[14],-0.163
ATTGCGGATGAGCTTGTCCAGG,sensor-assay potency score (higher = more potent),[13],-1.31
TTGATCTCAGCATAGACGCGCC,sensor-assay potency score (higher = more potent),[14],-0.595
TCTCCGTGTACTCCGAATCAGA,sensor-assay potency score (higher = more potent),[13],-1.2
TTGAGCTCCACGTAGACCCGCT,sensor-assay potency score (higher = more potent),[13],0.189
TACTTCATCTCGTAGTCCAGGA,sensor-assay potency score (higher = more potent),[13],-0.409
TGATAGTGCATCTTCTCCTCGT,sensor-assay potency score (higher = more potent),[14],0.0465
TCTGTCTCTCCGTGTAGCCGGC,sensor-assay potency score (higher = more potent),[14],-0.777
TGCATCTTCTCCTCGTCCGAGT,sensor-assay potency score (higher = more potent),[14],-1.08
TAGTCCAGGATGACTCCGTTGG,sensor-assay potency score (higher = more potent),[13],-0.557
TACTGCTGCAGCTTCTCCGTGT,sensor-assay potency score (higher = more potent),[13],0.38
TAGTACTTGATCTCATACTCCA,sensor-assay potency score (higher = more potent),[14],-0.186
TTGCTGTCAACCAGGACGTTGC,sensor-assay potency score (higher = more potent),[14],-1.32
TTGTCATCACAGCGTGAGCAGG,sensor-assay potency score (higher = more potent),[13],-1.61
TGCATGATGGTGAACTGCCCGT,sensor-assay potency score (higher = more potent),[14],-1.1
AACTGGTGTAGGTAGGATCGGA,sensor-assay potency score (higher = more potent),[13],-0.385
TATGACAGCACCAAGGGCGGGG,sensor-assay potency score (higher = more potent),[13],-0.054
TTCTCGTAGTACTTGATCTCAT,sensor-assay potency score (higher = more potent),[14],-0.461
TAGCAGAAGTGAACTTCCGATA,sensor-assay potency score (higher = more potent),[13],-0.801
TTTGAGGAACTGGCTTTCTTGT,sensor-assay potency score (higher = more potent),[14],-1.09
TTGTGGTCTCAAACTCGGCAGG,sensor-assay potency score (higher = more potent),[13],-1.08
TCCATTCTGATAGTGCATCTTC,sensor-assay potency score (higher = more potent),[14],-0.518
TTGTACAGGAGGTCATCCCGGC,sensor-assay potency score (higher = more potent),[13],-0.315
TTACACACCTGGTATGTGCGGA,sensor-assay potency score (higher = more potent),[13],0.227
TTCATCTGGCTGGTCACTGTGG,sensor-assay potency score (higher = more potent),[13],-0.423
TCGTAGTCCAGGATGACTCCGT,sensor-assay potency score (higher = more potent),[13],-0.375
TTGTTCTGGCTTGACTCGCGCA,sensor-assay potency score (higher = more potent),[13],-0.743
ATGACAATTCCGTAGCTCCAGA,sensor-assay potency score (higher = more potent),[13],-1.32
TCACATTGGAGATCACACCTCG,sensor-assay potency score (higher = more potent),[13],0.593
TTGCTGTTGACAAGGATGTTGC,sensor-assay potency score (higher = more potent),[13],-0.897
ATTTTCTCGATGTGGATCCTAG,sensor-assay potency score (higher = more potent),[14],-0.272
TAGCCGGCACTGCACACGCATT,sensor-assay potency score (higher = more potent),[14],-1.71
TGGATCTCCTCATCTGACGTTT,sensor-assay potency score (higher = more potent),[15],-0.892
TGAGGTTTCATTCACATTGGAG,sensor-assay potency score (higher = more potent),[13],-0.889
TCTGATAGTGCATCTTCTCCTC,sensor-assay potency score (higher = more potent),[14],0.0792
TGCAATATTCTTCTATTTCGGG,sensor-assay potency score (higher = more potent),[16],-0.612
AACTGCTGCACATAGAACTGGA,sensor-assay potency score (higher = more potent),[16],-0.354
TTGGATTGCAAGAGGTCGGCAG,sensor-assay potency score (higher = more potent),[16],-0.532
TCTCCTTACATAACACTTCCAT,sensor-assay potency score (higher = more potent),[16],-0.551
TTTGATACTCTCCAAAGGGGAC,sensor-assay potency score (higher = more potent),[16],-0.915
TTGTCCAGTAGAGCATGACGTT,sensor-assay potency score (higher = more potent),[15],-1.4
TTCTTTTATGGAGAAATTCTTG,sensor-assay potency score (higher = more potent),[16],-0.837
TAGAACTGGATTTCCTCCTCAG,sensor-assay potency score (higher = more potent),[16],0.253
TTCCATGCAATATTCTTCTATT,sensor-assay potency score (higher = more potent),[16],-0.473
TACTTGAACCTCACCCACTTTT,sensor-assay potency score (higher = more potent),[15],-0.563
TTCTCCTTGTAGAAGCGCTGGG,sensor-assay potency score (higher = more potent),[15],-0.596
TATTCTTCTATTTCGGGAGGAG,sensor-assay potency score (higher = more potent),[16],0.331
TAGGAATAGGAGATGAGCTTTG,sensor-assay potency score (higher = more potent),[15],-0.367
TTTCTGGCTGAAATCGCCTTGT,sensor-assay potency score (higher = more potent),[16],-0.617
TCTCCTTGTAGAAGCGCTGGGA,sensor-assay potency score (higher = more potent),[15],-0.317
TTCAAAAACGTGCTCATCGCTC,sensor-assay potency score (higher = more potent),[15],-0.238
TCTTAGTCTTGAAGTGAGGGTA,sensor-assay potency score (higher = more potent),[15],0.435
TCAATCTTAGTCTTGAAGTGAG,sensor-assay potency score (higher = more potent),[15],-0.441
TATCAGGAAGTCAAAGTGCATC,sensor-assay potency score (higher = more potent),[16],-1.33
